Measurements from PubChem BioAssay (Tox21).
“And” between values parts separate entries of the source, which are not always exact repeats. Identical values can stand only once. Records with an inconclusive call do not appear. Entries that show only a call come without a potency. The source made the active and inactive calls. Unless noted, calls come from the whole dose curve.

Legend:
[1] = Nuclear factor erythroid 2-related factor 2/antioxidant responsive element (Nrf2/ARE) small molecule agonists: qHTS cell viability counter screen in human keratinocytes (AID 1919968; active = well fitted curve in the direction sought with a large enough effect in the repeat runs; an effect the other way counts as inactive or inconclusive; note: nearly all actives have a fitted effect of over 55% in size; note: potency is the fitted concentration of half-maximal effect)
How it was run: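 Measured as CellTiter-Fluor fluorescence, this readout tracks cytotoxicity in the same wells as the ARE-luciferase screen. HaCaT reporter cells (1,500/well) received compounds after a 5 h pre-incubation and were exposed for 23 h.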

[2] = target: Gonadotropin-releasing hormone receptor (Homo sapiens) (UniProt P30968); test: Human gonadotropin-releasing hormone receptor (GnRHR) small molecule agonists, calcium flux assay in GnRHR-HEK293 cells (AID 1920063); note: nearly all actives have a fitted effect of over 35% in size
Sequence of Gonadotropin-releasing hormone receptor (Homo sapiens) (P30968 whole entry, looked up): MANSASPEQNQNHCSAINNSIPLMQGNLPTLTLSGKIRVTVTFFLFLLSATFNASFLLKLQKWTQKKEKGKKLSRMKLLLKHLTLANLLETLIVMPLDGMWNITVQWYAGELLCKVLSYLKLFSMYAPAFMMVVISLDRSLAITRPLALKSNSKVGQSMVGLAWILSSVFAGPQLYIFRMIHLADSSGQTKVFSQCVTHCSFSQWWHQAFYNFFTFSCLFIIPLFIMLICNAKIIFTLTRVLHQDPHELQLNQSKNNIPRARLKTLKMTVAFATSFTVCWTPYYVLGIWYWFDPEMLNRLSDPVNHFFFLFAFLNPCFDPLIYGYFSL
How it was run: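 Fluorescence kinetics (480 nm excitation, 540 nm emission; 3 min, 1 s steps) report calcium mobilisation in human GnRHR-HEK293 cells in agonist mode. Dye incubation: 1 h, 37 C.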

[3] = target: KiSS-1 receptor (Homo sapiens) (UniProt Q969F8); test: Human kisspeptin (KISS1R) small molecule agonists, calcium flux assay in KISS1R-HEK293 cells (AID 1920064; active = well fitted curve in the direction sought with a large enough effect in the repeat runs; an effect the other way counts as inactive or inconclusive)
Sequence of KiSS-1 receptor (Homo sapiens) (Q969F8 whole entry, looked up): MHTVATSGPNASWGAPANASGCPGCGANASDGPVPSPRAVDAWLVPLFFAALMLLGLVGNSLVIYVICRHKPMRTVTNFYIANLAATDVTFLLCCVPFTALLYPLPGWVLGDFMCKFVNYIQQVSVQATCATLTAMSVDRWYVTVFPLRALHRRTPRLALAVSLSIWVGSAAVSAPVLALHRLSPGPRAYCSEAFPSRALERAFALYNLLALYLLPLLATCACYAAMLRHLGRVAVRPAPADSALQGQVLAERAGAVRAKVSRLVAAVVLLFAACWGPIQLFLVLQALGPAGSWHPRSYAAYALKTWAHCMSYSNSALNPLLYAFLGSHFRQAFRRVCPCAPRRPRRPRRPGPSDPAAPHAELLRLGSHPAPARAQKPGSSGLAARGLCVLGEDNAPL
How it was run: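 Measures KISS1R agonism through calcium-sensitive dye fluorescence in stably transfected HEK293 cells, read for 3 min after pin-tool compound delivery; 15-point titrations in triplicate.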

[4] = G protein-coupled receptor (GPCR) small molecule agonists, calcium flux assay: HEK293 wild type cell line counter screen (AID 1920065)
How it was run: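 Readout: fluorescence at 480 nm excitation/540 nm emission, sampled at 1 s intervals for 3 min. Cells had been cultured 18 h, then dye-loaded 1 h at 37 C before compound or ATP addition.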

[5] = p53 small molecule agonists, cell-based qHTS assay with human liver microsomes (AID 1963577);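 note: p53 response element beta-lactamase reporter cells with liver microsomes plus NADPH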
How it was run: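 In this qHTS, p53 response-element beta-lactamase cells receive test compound together with a microsome/NADPH activating system (0.5 mg/mL final each) and are incubated 16 h at 37 C before LiveBLAzer fluorescence detection.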

[6] = p53 small molecule agonists, cell-based qHTS assay with rat liver microsomes (AID 1963578)
How it was run: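 Agonist mode in p53RE-bla reporter cells, with compounds co-incubated 16 h at 37 C alongside 0.5 mg/mL rat liver microsomes and 0.5 mg/mL NADPH (final), followed by a 2 h LiveBLAzer detection step.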

[7] = p53 small molecule agonists, cell-based qHTS assay with human liver microsomes: qHTS cell viability counter screen (AID 1963579); note: nearly all actives have a fitted effect of over 45% in size
How it was run: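 Metabolically activated exposure: compounds, human liver microsomes and NADPH (0.5 mg/mL final apiece) were added to p53RE-bla cells seeded 5 h earlier, left 16 h at 37 C, and then assessed for viability by CellTiter-Glo luminescence.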

[8] = p53 small molecule agonists, cell-based qHTS assay with rat liver microsomes: qHTS cell viability counter screen (AID 1963580); note: nearly all actives have a fitted effect of over 45% in size
How it was run: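 In HCT-116 cells carrying a p53 response element-bla reporter, compounds were metabolically activated in situ by rat liver microsomes with NADPH over 16 h. Cell ATP content then served as the cytotoxicity measure.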

[9] = p53 small molecule agonists, cell-based qHTS assay: qHTS cell viability counter screen (AID 1963581); note: nearly all actives have a fitted effect of over 45% in size
How it was run: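 In the same plates used for the p53 bla reporter, HCT-116 cells given compounds for 16 h at 37 C received CellTiter-Glo; luminescence was recorded 30 min later at room temperature.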

[10] = p53 small molecule agonists, cell-based qHTS assay (AID 1963582; active = well fitted activation curve with a large enough effect in the signal ratio in the repeat runs, not every such curve was filed as active; the % refers to the signal ratio)
How it was run: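 Compounds are pin-transferred in DMSO onto p53RE-bla cells and incubated 16 h at 37 C. The B/G FRET beta-lactamase substrate is then applied for 2 h at RT and fluorescence recorded.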

[11] = cAMP Responsive Elements (CRE) small molecule agonists, cell-based qHTS assay (AID 1963590)
How it was run: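 Cell line: CRE-bla HEK 293T; medium DMEM/10% dialyzed FBS/0.1 mM NEAA/1 mM pyruvate/25 mM HEPES; 3 h compound exposure; beta-lactamase FRET readout after 2 h substrate loading at RT.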

[12] = cAMP Responsive Elements (CRE) small molecule antagonists, cell-based qHTS assay (AID 1963591; active = well fitted inhibition curve with a large enough effect in the signal ratio in the repeat runs, not every such curve was filed as active; the % refers to the signal ratio)
How it was run: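 Inhibition of NKH477-driven (0.25 uM final) CRE-beta-lactamase signal in HEK293T cells, 3 h compound exposure at 37 °C, detected by FRET substrate fluorescence.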

[13] = target: Beta-2 adrenergic receptor (Homo sapiens) (UniProt P07550); test: Adrenergic beta2 receptor (ADRB2) small molecule antagonists, cell-based qHTS assay (AID 1963592); note: series mostly up to about 92 µM; nearly all actives have a fitted effect of over 50% in size
Sequence of Beta-2 adrenergic receptor (Homo sapiens) (P07550 whole entry, looked up): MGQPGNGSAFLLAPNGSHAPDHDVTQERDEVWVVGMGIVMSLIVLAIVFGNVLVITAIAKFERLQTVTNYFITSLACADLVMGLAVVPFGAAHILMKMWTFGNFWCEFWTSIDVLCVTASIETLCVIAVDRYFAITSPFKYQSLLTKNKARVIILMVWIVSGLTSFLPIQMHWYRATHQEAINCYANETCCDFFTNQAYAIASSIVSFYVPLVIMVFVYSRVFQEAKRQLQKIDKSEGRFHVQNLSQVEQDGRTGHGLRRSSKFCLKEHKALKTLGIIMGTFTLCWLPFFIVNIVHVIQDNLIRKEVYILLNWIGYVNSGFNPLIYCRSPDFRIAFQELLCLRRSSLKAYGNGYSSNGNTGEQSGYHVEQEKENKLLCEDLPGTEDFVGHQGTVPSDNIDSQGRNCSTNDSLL
How it was run: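 Cells (CHO, stable ADRB2 overexpression) incubated 18-20hr at 37C; compounds added from DMSO; agonist mix (1nM isoproterenol, 100uM IBMX, 25uM Ro-20-1724) added; 0.5hr RT; d2-cAMP and anti-cAMP-cryptate added; 1hr RT; 665/615 nm read.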

[14] = target: D(2) dopamine receptor (Homo sapiens) (UniProt P14416); test: Dopamine D2 receptor (DRD2) small molecule agonists, cell-based qHTS assay (AID 1963594); note: nearly all actives have a fitted effect of over 35% in size
Sequence of D(2) dopamine receptor (Homo sapiens) (P14416 whole entry, looked up): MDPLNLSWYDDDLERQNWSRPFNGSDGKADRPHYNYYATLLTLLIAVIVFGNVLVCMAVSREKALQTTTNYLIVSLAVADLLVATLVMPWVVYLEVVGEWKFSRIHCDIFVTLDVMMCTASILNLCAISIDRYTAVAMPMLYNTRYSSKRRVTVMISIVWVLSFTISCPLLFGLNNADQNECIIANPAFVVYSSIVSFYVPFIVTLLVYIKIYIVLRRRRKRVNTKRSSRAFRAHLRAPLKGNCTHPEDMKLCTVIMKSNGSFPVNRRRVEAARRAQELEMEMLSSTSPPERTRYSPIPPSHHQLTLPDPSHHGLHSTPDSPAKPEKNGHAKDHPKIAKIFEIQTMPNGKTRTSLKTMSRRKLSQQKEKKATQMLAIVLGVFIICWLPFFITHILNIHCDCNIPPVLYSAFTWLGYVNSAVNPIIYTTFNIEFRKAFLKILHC
How it was run: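 HEK293 cells stably expressing DRD2 were cultured 24 h at 37 C, then given Ro20-1724 (0.1 mM final) and compounds for 10 min at room temperature. NKH477 (200nM) was then added for 30 min. cAMP was read by HTRF.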

[15] = target: 5-hydroxytryptamine receptor 2A (Homo sapiens) (UniProt P28223); test: 5-hydroxytryptamine receptor 2A (HTR2A) small molecule antagonists, cell-based qHTS assay (AID 1963586); note: nearly all actives have a fitted effect of over 45% in size
Sequence of 5-hydroxytryptamine receptor 2A (Homo sapiens) (P28223 whole entry, looked up): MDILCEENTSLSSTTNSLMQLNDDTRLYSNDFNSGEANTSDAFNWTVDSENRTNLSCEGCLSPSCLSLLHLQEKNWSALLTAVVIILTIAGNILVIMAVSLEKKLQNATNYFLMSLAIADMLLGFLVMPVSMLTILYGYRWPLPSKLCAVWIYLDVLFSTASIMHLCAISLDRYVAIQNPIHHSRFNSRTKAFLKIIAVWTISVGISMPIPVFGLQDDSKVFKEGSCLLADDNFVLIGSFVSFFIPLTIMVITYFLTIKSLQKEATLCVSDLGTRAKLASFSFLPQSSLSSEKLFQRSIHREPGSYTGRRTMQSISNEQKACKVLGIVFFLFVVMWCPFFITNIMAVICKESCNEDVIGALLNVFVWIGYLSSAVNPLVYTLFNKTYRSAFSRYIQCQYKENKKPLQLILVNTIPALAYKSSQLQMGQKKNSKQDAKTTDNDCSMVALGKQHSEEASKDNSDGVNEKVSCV
How it was run: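 Antagonist-mode intracellular calcium assay: DOI (4 nM) added after 5 min compound pre-incubation at room temperature to dye-loaded HTR2A-CHO cells. Fluorescence followed for 3 min, sampled every second.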

[16] = target: 5-hydroxytryptamine receptor 2A (Homo sapiens) (UniProt P28223); test: 5-hydroxytryptamine receptor 2A (HTR2A) small molecule agonists, cell-based qHTS assay (AID 1963587); note: nearly all actives have a fitted effect of over 30% in size
How it was run: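 HTR2A-CHO cells, plated 18 h at 37 C/5% CO2, dye-loaded 1 h at 37 C; compounds in DMSO added by pin tool (agonist mode). Intracellular calcium flux read as kinetic fluorescence on FDSS over 2 min at 1 s intervals.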

[17] = target: Muscarinic acetylcholine receptor M1 (Homo sapiens) (UniProt P11229); test: Cholinergic receptor muscarinic 1 (CHRM1) small molecule antagonists, cell-based qHTS assay (AID 1963588); note: nearly all actives have a fitted effect of over 40% in size
Sequence of Muscarinic acetylcholine receptor M1 (Homo sapiens) (P11229 whole entry, looked up): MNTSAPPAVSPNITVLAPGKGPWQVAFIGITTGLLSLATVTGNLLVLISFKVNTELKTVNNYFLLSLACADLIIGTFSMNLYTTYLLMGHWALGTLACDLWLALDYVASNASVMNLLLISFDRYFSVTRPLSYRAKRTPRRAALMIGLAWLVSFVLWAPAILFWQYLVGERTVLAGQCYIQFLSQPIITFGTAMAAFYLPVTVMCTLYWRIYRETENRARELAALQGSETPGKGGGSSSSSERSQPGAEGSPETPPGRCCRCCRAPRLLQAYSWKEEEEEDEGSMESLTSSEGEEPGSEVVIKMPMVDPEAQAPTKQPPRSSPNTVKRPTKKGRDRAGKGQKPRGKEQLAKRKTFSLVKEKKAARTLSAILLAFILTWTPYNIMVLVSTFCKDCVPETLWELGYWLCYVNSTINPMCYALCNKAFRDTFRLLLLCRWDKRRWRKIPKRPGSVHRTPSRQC
How it was run: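 CHRM1-CHO calcium-flux assay, antagonist mode. Cells were seeded 18 h, dye-loaded 1 h at 37 C and given compound for 5 min at RT, then acetylcholine was added at 50nM. FDSS fluorescence was read 3 min; 15 concentrations, three runs.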

[18] = target: Muscarinic acetylcholine receptor M1 (Homo sapiens) (UniProt P11229); test: Cholinergic receptor muscarinic 1 (CHRM1) small molecule agonists, cell-based qHTS assay (AID 1963589); note: nearly all actives have a fitted effect of over 35% in size
How it was run: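 Each compound was tested at 15 concentrations across three independent runs on dye-loaded CHO cells stably expressing human CHRM1, reading intracellular calcium fluorescence kinetically at 1 sec intervals.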

[19] = target: D(2) dopamine receptor (Homo sapiens) (UniProt P14416); test: Dopamine D2 receptor (DRD2) small molecule antagonists, cell-based qHTS assay (AID 1963595; active = well fitted inhibition curve with a large enough effect in the signal ratio in the repeat runs, with a control signal flat; the % refers to the signal ratio)
How it was run: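 Antagonism was scored as restored cAMP in HEK293-DRD2 cells. These cells were stimulated with 200 nM NKH477 and 12 nM quinpirole for 30 min at room temperature, in the presence of 0.1 mM Ro20-1724.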

[20] = target: Beta-2 adrenergic receptor (Homo sapiens) (UniProt P07550); test: Adrenergic beta2 receptor (ADRB2) small molecule agonists, cell-based qHTS assay (AID 1963593);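 note: CHO cells stably overexpressing human ADRB2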
How it was run: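 CHO cells stably over-expressing ADRB2 were plated overnight at 37C, then dosed with compounds plus a stimulation mix containing 100uM IBMX and 25uM Ro-20-1724 for 0.5hr at room temperature. cAMP was measured by HTRF competition, 1hr.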

Row | Structure (SMILES) | Potency [1] | Potency [2] | Potency [3] | Potency [4] | Potency [5] | Potency [6] | Potency [7] | Potency [8] | Potency [9] | Potency [10] | Potency [11] | Potency [12] | Potency [13] | Potency [14] | Potency [15] | Potency [16] | Potency [17] | Potency [18] | Potency [19] | Potency [20]
1 | O=c1n(CCCN2CCN(c3cccc(Cl)c3)CC2)nc2ccccn12 | inactive | inactive | inactive | inactive | inactive | inactive | inactive | inactive | inactive | inactive | inactive | inactive | inactive | inactive |  |  |  |  |  | 
2 | NC(=O)Cc1cccc(C(=O)c2ccccc2)c1N | inactive | inactive | inactive | inactive | inactive | inactive | inactive | inactive | inactive | inactive | inactive | inactive | inactive |  | inactive | inactive | inactive | inactive | inactive | 
3 | CCCCCC(CC)OC(=O)CCCOc1ccc(Cl)cc1Cl (stereo not given) | inactive | inactive | inactive | inactive | inactive | inactive | inactive | inactive | inactive | inactive | inactive | inactive | inactive | inactive | inactive | inactive |  | inactive | inactive | inactive
4 | CC1(C)[C@@H]2CC[C@@]1(C)[C@H](O)C2 | inactive | inactive | inactive | inactive | inactive | inactive | inactive | inactive | inactive | inactive | inactive |  | inactive | inactive | inactive | inactive | inactive | inactive | inactive | inactive
5 | ClCCCl | inactive | inactive | inactive | inactive | inactive | inactive | inactive | inactive | inactive | inactive | inactive | inactive | inactive | inactive | inactive |  | inactive | inactive |  | 
6 | CC/C(=C(/CC)c1ccc(O)cc1)c1ccc(O)cc1 | 42.9 µM (active) and 61.1 µM (active) | inactive | inactive | inactive | inactive | inactive | inactive | inactive | inactive |  | inactive | inactive | inactive |  |  |  |  |  | inactive | inactive
7 | C1=C\CC/C=C\CC/C=C\CC/1 | inactive | inactive | inactive | inactive | inactive | inactive | inactive | inactive |  | inactive | inactive | inactive | inactive | inactive | inactive | inactive | inactive | inactive | inactive | inactive
8 | CS(C)(=O)=O | inactive | inactive | inactive | inactive | inactive | inactive | inactive | inactive | inactive | inactive | inactive | inactive | inactive | inactive | inactive | inactive | inactive |  | inactive | inactive
9 | O=C(O)c1cccc(Cl)c1Cl | inactive | inactive | inactive | inactive | inactive | inactive | inactive | inactive | inactive |  | inactive | inactive | inactive | inactive | inactive | inactive | inactive | inactive |  | inactive
10 | SCCSCCS | inactive | inactive | inactive | inactive | inactive | inactive | inactive |  | inactive | inactive | inactive | inactive | inactive | inactive | inactive | inactive |  | inactive | inactive | inactive
11 | c1ccc2cnncc2c1 | inactive | inactive | inactive | inactive | inactive | inactive | inactive | inactive | inactive | inactive | inactive | inactive |  | inactive | inactive | inactive | inactive | inactive | inactive | 
12 | CC(C)(C)NC[C@H](O)COc1nsnc1N1CCOCC1 | inactive | inactive | inactive | inactive | inactive | inactive | inactive | inactive | inactive | inactive |  | inactive |  | inactive |  |  |  |  | inactive | 
13 | CO[Si](CCCCl)(OC)OC | inactive | inactive | inactive | inactive | inactive | inactive | inactive | inactive | inactive | inactive |  | inactive | inactive | inactive | inactive | inactive | inactive | inactive | inactive | inactive
14 | CCCSc1ccc2nc(NC(=O)OC)[nH]c2c1 | inactive | inactive | inactive | inactive | inactive | inactive | inactive | inactive |  |  |  | inactive | inactive | inactive |  |  |  |  | inactive | inactive
15 | Oc1ccc2c(c1)OC[C@@H](N1CCC(O)(c3ccc(F)cc3)CC1)[C@H]2O | inactive | inactive | inactive | inactive | inactive | inactive | inactive | inactive | inactive | inactive |  | inactive | inactive |  | inactive | inactive | inactive |  | inactive | inactive
